Sampled rows, rich in hits. Any-hit rate of the full collection: about 3.5%.
TR SRC2 fluor cs: Total Fluorescence Counterscreen for Inhibitors of the Interaction of Thyroid Hormone Receptor and Steroid Receptor Coregulator 2; TRb/SRC2 Texas Red total fluorescence interference; Potency, µM (series often up to 106 µM), for the others: at the highest dose fluorescence change, negative = quenching; 280,000 tested, 0.29% active; AID 1479, 2009; active means well fitted curve in either direction with a large enough effect; inconclusive means small, poorly fitted or top-dose-only effect
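Human TRb ligand-binding domain at 0.6 uM with 20 nM Texas Red SRC2 peptide in Tris buffer containing 1 uM T3 and 5% DMSO, incubated with compound 5 h at ambient temperature. Total fluorescence (555/632 nm) calculated as parallel + 2 × perpendicular.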
JMJD2E inh: qHTS Assay for Inhibitors of Human Jumonji Domain Containing 2E (JMJD2E) | Lysine-specific demethylase 4E (Homo sapiens), B2RXH2 | Potency, µM (highest dose often 57.1 µM), for the others: at the top dose activity change, negative = inhibition, actives largely listed as inhibitors | JMJD2E catalytic domain, FDH-coupled NADH fluorescence (FDH is formaldehyde dehydrogenase) | AID 2147, 2009 | 230,000 tested, 1.6% active; active means well fitted inhibition curve with a large enough effect, not every such curve was filed as active; inconclusive means small, poorly fitted or top-dose-only effect, or another doubt; inactive means no such curve, though single readings can be large or run the other way;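 further: 0% = wells with enzyme and -100% = buffer wells without enzyme; nearly all actives have a fitted effect of over 50% in size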
Tau fibril ThT: qHTS for Inhibitors of Tau Fibril Formation, Thioflavin T Binding | Potency, µM (titrated, usually from 57.4 µM), for the others: at the top dose activity, negative = inhibition, usual class: inhibitors | recombinant tau K18 P301L, heparin-induced fibrillization, ThT fluorescence | Microtubule-associated protein tau (Homo sapiens), P10636 | 270,000 tested, 2.1% active | AID 1460, 2008; further: nearly all actives have a fitted effect of over 55% in size
Target sequence (P10636 561-689 P618L limits assumed): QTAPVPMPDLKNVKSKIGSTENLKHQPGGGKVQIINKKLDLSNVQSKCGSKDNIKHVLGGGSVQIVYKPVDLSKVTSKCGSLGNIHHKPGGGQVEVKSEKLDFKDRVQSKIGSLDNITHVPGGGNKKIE
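Recombinant human tau K18 fragment […] carrying P301L, 15 uM unlabeled plus 0.24 uM Alexa 594-labeled, was fibrillized with 20 uM heparin in 100 mM sodium acetate pH 7 for 6 hr at 37 C; 30 uM ThT fluorescence read after 1 hr.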
Tau fluor cs: Counterscreen qHTS for Inhibitors of Tau Fibril Formation, Fluorescence Polarization; tau K18 P301L (four-repeat tau fragment) Alexa594 fluorescence, heparin fibrillization; Potency, µM (highest dose often 57.7 µM), without a hit: at the top dose activity change, negative = decrease; 280,000 tested, 0.93% active; further: nearly all actives have a fitted effect of over 55% in size
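Human K18 P301L tau (15 uM unlabeled plus 0.24 uM Alexa 594-labeled, final) in 100 mM sodium acetate pH 7 was mixed with compound and 20 uM heparin and incubated 6 hr at 37 C.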
Tau fibril FP: qHTS for Inhibitors of Tau Fibril Formation, Fluorescence Polarization. K18 P301L tau heparin fibrillization, Alexa594 FP, 6 h. Microtubule-associated protein tau (Homo sapiens), P10636. Potency, µM (highest dose often 57.7 µM), for the others: at the top dose activity, negative = inhibition, hits mostly inhibitors. 280,000 tested, 0.39% active; further: nearly all actives have a fitted effect of over 55% in size
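Steps: dispense K18 P301L tau (15 uM plus 0.24 uM Alexa 594 tracer, final) in pH 7 sodium acetate; add compound; add heparin (20 uM final); incubate 6 hr, 37 C; add ThT (30 uM final); after 1 hr ambient, read FP.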
TRb-SRC2 inh: qHTS for Inhibitors of the Interaction of Thyroid Hormone Receptor and Steroid Receptor Coregulator 2. Potency, µM (series often up to 106 µM), for the others: at the highest dose activity change, negative = inhibition, usual class: inhibitors. TRbeta-SRC2 peptide binding, fluorescence polarization; receptor liganded with 1 µM T3. 280,000 tested, 0.065% active. Thyroid hormone receptor beta (Homo sapiens), P10828;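 further: plate controls were bound peptide for no effect and peptide without receptor for full effect; nearly all actives have a fitted effect of over 50% in size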
Target sequence (P10828 whole entry, looked up): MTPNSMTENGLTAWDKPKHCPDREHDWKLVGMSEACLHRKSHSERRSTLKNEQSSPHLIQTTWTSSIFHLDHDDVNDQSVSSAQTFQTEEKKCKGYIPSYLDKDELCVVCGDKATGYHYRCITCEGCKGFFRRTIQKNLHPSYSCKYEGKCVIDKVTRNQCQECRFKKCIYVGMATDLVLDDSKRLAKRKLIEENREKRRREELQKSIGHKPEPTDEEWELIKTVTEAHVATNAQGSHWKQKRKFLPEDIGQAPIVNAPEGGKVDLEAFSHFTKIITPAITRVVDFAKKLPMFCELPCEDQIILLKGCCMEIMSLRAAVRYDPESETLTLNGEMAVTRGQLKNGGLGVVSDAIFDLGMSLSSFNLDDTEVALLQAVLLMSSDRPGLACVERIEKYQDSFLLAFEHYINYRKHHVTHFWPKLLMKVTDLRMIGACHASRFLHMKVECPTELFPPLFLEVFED
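Human TRb ligand-binding domain (0.6 uM) is mixed with 20 nM Texas Red SRC2 peptide and 1 uM T3; after compound addition and 5 hr at ambient temperature, polarization is measured and normalized to unbound and bound controls.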
Active calls of the source: *; u = inconclusive; x = no result shown; ! = repeats disagree; [ ] = remark or other dose. Unless noted, the call rests on the fitted dose curve; in most records, active means well fitted curve in the direction sought with a large enough effect; inconclusive means small, poorly fitted or top-dose-only effect, or another doubt; inactive means no such curve, though single readings can be large; an effect the other way counts as inactive or inconclusive. Unless noted, on the % scale 0 is the no-effect control and ±100 the full control effect; potency means the concentration at half of the fitted maximal effect.

SMILES	TR SRC2 fluor cs	JMJD2E inh	Tau fibril ThT	Tau fluor cs	Tau fibril FP	TRb-SRC2 inh
C=C(C=O)C[C@@H]1C[C@H](O)C2OC3C[C@]4(C)OC5/C=C\CC6OC7C(CC=CCC6OC5CCCC4OC3CC2O1)OC1CC2OC3CC(=O)OC3C[C@@H](C)C[C@@]2(C)OC1C[C@@H]7C (some centres not stated)	1%	1%	3.5µM*	-15%	4µM*	-1%
CN1C(=O)C(Cc2ccsc2)C(=O)N(C)C1=O	0%	-14%	25µM*	-21%	32µM*	-24%
CCN(CC)C(=O)[C@]1(c2ccccc2)C[C@@H]1CN	-1%	u	1%	2%	-12%	-1%
Cc1ccccc1Nc1c(-c2ccc(Br)cc2O)nc2sccn12	-27%	x	-2%	u	1%	1%
O=C(COc1ccc(Cl)cc1)N1CCN(Cc2ccc([N+](=O)[O-])cc2)CC1	2%	u	-16%	-21%	-7%	2%
O=C(CNC(=O)c1ccccc1)NCC(=O)OCC(=O)c1ccc([N+](=O)[O-])cc1	1%	-12%	u	-17%	u	8%
CC1=C2C[C@H]3[C@@H](CC=C4C[C@@H](O)CC[C@@]43C)[C@@H]2CC[C@]12O[C@@H]1C[C@H](C)CN[C@H]1C2C (some centres not stated)	-1%	x	-8%	-6%	5%	7%
CN(C(=O)Oc1ccc(Cl)c2cccnc12)c1ccccc1	1%	11%	-3%	-9%	-13%	-2%
CCn1nc(-c2ccccc2)nc2c(=O)n(C)c(=O)nc1-2	-5%	28µM*	16µM*	-10%	u	u
CC(C)(C)OO	-1%	x	x	x	x	5%
CNC[C@H](O)c1ccc(O)c(OC)c1	-1%[53 µM]	-5%[25.5 µM]	x	x	x	2%[53 µM]
O=C1NC(=O)N(c2ccc(Cl)cc2)C(=O)/C1=C\c1ccc(Sc2nc3ccccc3[nH]2)o1	45µM*[fluorescent]	-11%	14µM*	-26%	u	u
CC(=O)Oc1ccc(Cl)c2cccnc12	-2%	18µM*	-23%	-28%	-8%	-1%
COc1ccc(CN2C(=O)CC(=O)NC2=O)cc1	2%	-2%	25µM*	-14%	u	-6%
N#Cc1c(/N=C/c2c(O)n(Cc3ccco3)c(=O)[nH]c2=O)sc2c1CCCC2	0%	u	20µM*	-23%	u	-13%
Clc1ccc(-c2nc3ccc(Cl)cn3c2CN2CCOCC2)cc1	-6%	u	-5%	3%	6%	-4%
CCC[C@@](C)(COC(N)=O)COC(=O)NC(C)C	-1%[53 µM]	8%[25.5 µM]	x	x	x	-2%[53 µM]
CN1C(=O)C(=Cc2ccccc2Oc2ccc(Cl)cc2)C(=O)N(C)C1=O	-1%	-5%	u	-13%	0%	4%
CC(=O)c1cccc(OCC(O)CN2CC=C(c3ccccc3)CC2)c1 (configuration not stated)	0%	16µM*	u	-7%	-8%	0%
Cc1cc(C=C2C(=O)NC(=S)NC2=O)c(C)n1C1CCCC1	-2%	6%	16µM*	-22%	-13%	5%
c1cncc(C2Nc3cccc4cccc(c34)N2)c1	-4%	5µM*	13µM*	14µM*[quencher]	u	5%
CC[C@@H](CO)NC(=O)[C@@H]1C=C2c3cccc4c3c(cn4C)C[C@H]2N(C)C1	u	u	25µM*!	u	u	u
CCC(C)NC(=O)CN1C(=O)CN=C(c2ccccc2)c2ccccc21 (configuration not stated)	-1%	u	-2%	-1%	-1%	10%
Cn1c(O)c(C=NC2CCCCC2)c(=O)[nH]c1=S	-3%	-9%	-5%	2%	-5%	-1%
C=CCn1c(O)c(C(C)=NCCCN(C)C)c(=O)[nH]c1=O	0%	6%	x	4%[0.0958 µM]	2%[0.0958 µM]	4%
SMILES	TR SRC2 fluor cs	JMJD2E inh	Tau fibril ThT	Tau fluor cs	Tau fibril FP	TRb-SRC2 inh
CN(N=O)c1cc(O)ccc1O	13µM*[quencher]	0%	11µM*	u	u	u
CN1C2CCC1CC(OC(c1ccccc1)c1ccc(Cl)cc1)C2 (configuration not stated)	-3%	5%	u	-2%	6%	-5%
C=CC(C)(C)c1c2c(c(O)c3c(=O)c4ccc(O)c(O)c4oc13)C=CC(C)(C)O2	-2%	u	u	16µM*[quencher]	u	10%
CN1C[C@H](C(=O)N[C@]2(C)O[C@@]3(O)[C@H]4CCCN4C(=O)[C@H](Cc4ccccc4)N3C2=O)C[C@H]2c3cccc4[nH]cc(c34)C[C@@H]21	-3%	u	u	7.1µM*[quencher]	7%	-1%
O=c1[nH]c(=O)n(Cc2ccco2)c(O)c1/C=N/N1CCCCCC1	0%	-7%	1%	2%	5%	2%
Cc1ccccc1CN1CCN(c2ccc(Cl)cc2)CC1	-3%	22µM*	-8%	-2%	13%	2%
CNc1ccc2oc(C[C@@H]3OC4(CC[C@@H]3C)O[C@H]([C@@H](C)C(=O)c3ccc[nH]3)[C@H](C)C[C@H]4C)nc2c1C(=O)O (some centres not stated)	-2%	x	32µM*	u	u	-24%
CCC(N)C(O)c1ccc(O)c(O)c1 (configuration not stated)	2%	14µM*	-21%	-15%	-10%	6%
CC1(C)CC(=O)C(C2(O)C(=O)NC(=O)NC2=O)=C(O)C1	2%	-19%	6.3µM*	-18%	u	-26%
CN(C)c1ccc(/C=C2/C(=O)NC(=O)N(CCc3ccc(F)cc3)C2=O)cc1	4%	-26%	u	1%	-10%	2%
C=Cn1ccnc1P(=S)(c1ccn(C)c1)c1nccn1C=C	0%	-7%	0%	1%	5%	-11%
Cc1ccc(-n2sc3ccccc3c2=O)cc1	-1%	28µM*	32µM*	-21%	u	-5%
COc1ccc(Cn2c(N)c(C(=O)NCc3ccco3)c3nc4ccccc4nc32)cc1OC	-3%	u	14µM*	u	u	2%
CC1(C)Cc2c(sc3nc4n(-c5ccccc5)c(=O)c(CCC(=O)O)nn4c(=O)c23)CO1	-3%	32µM*	u	-24%	-19%	-1%
CC1COC2N=C(N[N+](=O)[O-])NC2O1 (configuration not stated)	-1%	0%	-7%	-5%	-4%	-3%
CNc1ccc2oc(C[C@H]3O[C@@]4(CC[C@H]3C)O[C@H]([C@H](C)C(=O)c3ccc[nH]3)[C@H](C)C[C@H]4C)nc2c1C(=O)O	1%	u	u	u	-10%	1%
O=C(Nc1ccon1)c1cccn(Cc2cccc([N+](=O)[O-])c2)c1=O	-3%	x	-5%	-9%	-15%	-3%

Compound activity deposited in PubChem BioAssay by National Center for Advancing Translational Sciences (NCATS).
